Hits are enriched below; roughly 28% of the tested compounds scored in any of these assays.
CYP2C19 inh – inhibitors of human CYP2C19; AID 778; CYP2C19 Supersomes, luciferin-H EGE luminescence, 30 min; hit rate 21% among 96,000; inhibition, % at 5 µM; P33261;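 active = CYP2C19 inhibition above a set limit at 5 µM in the primary screen, cut at about 50% in these data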
Plk1 PBD FP – blocks phosphopeptide binding to human Plk1 polo box domain; P53350; hit rate 0.13% among 97,000; inhibition, %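 (tested at about 20 µM)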; Plk1 PBD phosphopeptide binding, fluorescence polarization; AID 693; in the data active = inhibition above about 34%, passing the limit was not always enough
CYP2C19 activ – cytochrome P450 2C19 (human) activation | activation factor at 5 µM | recombinant CYP2C19, luciferin-H EGE luminescence; active compounds read high; 0 = fully inhibited enzyme, 1 = untreated enzyme | P33261 | 96,000 tested, under 10 active;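 active = activation factor of at least 2 at 5 µM in the primary screen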
CYP2C9 activ – increases human cytochrome P450 2C9 activity; P11712; recombinant CYP2C9, luciferin-H conversion, luminescence; active compounds read high; factor 1 = untreated enzyme, 0 = blocked; activation factor at 5 µM; hit rate 1.4% among 96,000;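 active = activation factor of 2 or more for CYP2C9 at a 5 µM dose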
Target sequence (P11712 whole entry, looked up): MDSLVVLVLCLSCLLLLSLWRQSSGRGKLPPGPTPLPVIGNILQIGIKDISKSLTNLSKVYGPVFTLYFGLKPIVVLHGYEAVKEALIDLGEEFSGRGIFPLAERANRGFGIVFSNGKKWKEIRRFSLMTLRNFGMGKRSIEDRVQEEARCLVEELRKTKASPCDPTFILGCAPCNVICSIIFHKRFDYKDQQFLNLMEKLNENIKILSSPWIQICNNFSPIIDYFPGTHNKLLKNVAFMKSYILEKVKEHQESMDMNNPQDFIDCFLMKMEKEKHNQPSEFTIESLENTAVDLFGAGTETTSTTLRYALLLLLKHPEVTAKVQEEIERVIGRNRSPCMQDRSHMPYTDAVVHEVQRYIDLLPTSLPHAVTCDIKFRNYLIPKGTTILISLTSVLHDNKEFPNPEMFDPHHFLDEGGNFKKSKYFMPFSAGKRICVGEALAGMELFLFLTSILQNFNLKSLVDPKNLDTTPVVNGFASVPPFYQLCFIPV
PLK1 kinase inh – blocks human PLK1 kinase activity; P53350; recombinant PLK1 kinase, TR-FRET peptide phosphorylation; inhibition, % at 10 µM; hit rate 0.53% among 97,000; AID 619;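 active = inhibition of 50% or more in the single-concentration screen; inactive = inhibition below 50%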
CYP2C9 inh – inhibitors of human CYP2C9. AID 777. hit rate 20% among 96,000. CYP2C9 Supersomes, luciferin-H conversion, luminescence. inhibition, % at 5 µM. P11712;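 active = blocking of liver enzyme CYP2C9 beyond about 50% at 5 µM, limit read from the data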
Numbers stand for hits; . = inactive; / = no result given.

SMILES	CYP2C19 inh	Plk1 PBD FP	CYP2C19 activ	CYP2C9 activ	PLK1 kinase inh	CYP2C9 inh
Oc1ccc(/C=N/Nc2nccnc2Cl)cc1	98.1	.	.	.	.	99.8
CCOC(=O)Cc1ccc(NS(=O)(=O)c2ccc(SC)cc2)cc1	.	.	.	.	.	71
O=C(CCc1ccccc1)n1nc(-c2ccccc2)nc1NCc1ccco1	/	.	/	/	.	/
CC(O)(C#CCN1CCOCC1)c1ccccc1 (stereo not drawn)	.	.	.	.	.	.
c1ccc(-c2noc(-c3ccc4ccccc4c3)n2)nc1	.	/	.	.	/	.
CCNC(=O)Cn1cc(C#N)c2ccccc21	/	.	/	/	.	/
CC(SCc1cn2cc(Cl)ccc2n1)C(=O)O (stereo not drawn)	.	.	.	.	.	.
Cc1cc(C)nc(SCC(=O)NC2=NN=C(c3ccc(Br)cc3)CS2)n1	.	.	.	2.1	.	.
Cc1ccc(-c2nnc(-c3ccncc3)n2-c2ccc(C)cc2)cc1	.	.	.	.	.	.
CN(C)C(=O)c1cn(N(C)c2ncc(C(F)(F)F)cc2Cl)c(=O)c2ccccc12	53	.	.	.	.	80
N#Cc1c(N)nc(N2CCCC2)c(C#N)c1-c1ccc(Cl)cc1	.	/	.	.	/	.
C=C1C(C(=O)N2CCOCC2)C1C(=O)N1CCOCC1 (stereo not drawn)	.	.	.	.	.	.
CC(C#N)Sc1nc2ccccc2c(=O)n1-c1ccccc1 (stereo not drawn)	.	/	.	.	/	.
CCN(C(=O)CSc1nnc(-c2ccccc2Cl)n1C1CCCC1)C1CCS(=O)(=O)C1 (stereo not drawn)	.	.	.	.	.	78.8
CN(Cc1ccc(-n2cccn2)cc1)C(=O)c1cnn2c1NC(c1ccco1)CC2C(F)(F)F (stereo not drawn)	.	.	.	.	.	78.2
CCCCCCCC(=O)NC(Nc1ccc(S(N)(=O)=O)cc1)C(Cl)(Cl)Cl (stereo not drawn)	.	.	.	.	.	77
Cn1c(NC(=O)CCC2CCCCC2)cc(=O)n(C)c1=O	74	.	.	.	.	67
CCOc1ccc(OCc2ccc(C(=O)N3CCCC3)o2)cc1	.	.	.	.	.	57
O=C(c1ccccc1)N1CCCCC(Sc2nnnn2-c2ccccc2)C1=O (stereo not drawn)	/	.	/	/	.	/
O=[N+]([O-])c1cccc(/C=C/c2nc3ccc([N+](=O)[O-])cc3[nH]2)c1	.	.	.	.	.	.
CCC1Sc2ccccc2N(CC(=O)NCc2ccccc2OC)C1=O (stereo not drawn)	.	.	.	.	.	.
C[C@H](NS(=O)(=O)c1ccccc1F)C(=O)OCC(=O)N1CCc2ccccc21	.	.	.	.	.	.
O=C(C1CCN(C2CC(=O)N(c3ccc(Cl)cc3)C2=O)CC1)N1CCOCC1 (stereo not drawn)	.	.	.	.	.	.
CCCCOc1ccc(S(=O)(=O)Nc2cc(OC)ccc2OC)cc1	85.8	.	.	.	.	74.1
Cc1n[nH]c(C)c1S(=O)(=O)N1CCN(C2CCCCC2)CC1	.	.	.	.	.	.
SMILES	CYP2C19 inh	Plk1 PBD FP	CYP2C19 activ	CYP2C9 activ	PLK1 kinase inh	CYP2C9 inh
COc1cc(NC(=O)CSc2nnc(C)s2)cc(OC)c1	52.5	.	.	.	.	.
Cc1ccc2nc(-c3ccccc3)cn2c1	80.6	.	.	.	.	.
O=C1C(NS(=O)(=O)c2cccs2)=C(N2CCN(c3ccccc3)CC2)C(=O)c2ccccc21	.	.	.	.	.	63
CC1CCc2nn(CC(=O)NC3CCCC(C)C3C)cc2C1 (stereo not drawn)	.	/	.	.	/	.
CCOC(=O)c1cc2sc(C)cc2n1CC(=O)NCc1ccc(F)cc1	72	.	.	.	.	.
CCOC(=O)Nc1ccc(OC)cc1S(=O)(=O)N1CCCCC1	63	.	.	.	.	.
CCOC(=O)N1CCC(N2CC34C=CC(O3)C(C(=O)Nc3ccc(OCC)cc3)C4C2=O)CC1 (stereo not drawn)	.	.	.	.	.	.
CCn1c(SCC(=O)c2cc(C)n(C)c2C)nnc1-c1ccccc1	100	.	.	.	.	.
C=CCSc1nnc2nc3c(nn12)c1cc(C)ccc1n3CC=C	.	.	.	.	.	56
COc1ccccc1C1/C(=C(\O)c2c(C)nc3c(C)cccn23)C(=O)C(=O)N1CCCN(C)C (stereo not drawn)	/	.	/	/	.	/
Cc1ccccc1NC(=O)c1c(F)c(F)c(F)c(F)c1F	.	.	.	.	.	.
CCOC(=O)c1cc2occc2n1CC(=O)N1CCCc2ccccc21	96	.	.	.	.	87
CCC(=O)c1ccc(OCC(O)CN2CCOCC2)cc1 (stereo not drawn)	.	.	.	.	.	.
O=c1c2ccccc2nc(SCc2nnc(-c3ccccc3Br)o2)n1-c1ccccc1	/	.	/	/	.	/
O=C(c1cc(-c2ccco2)on1)N1CCCc2ccccc21	.	.	.	2.5	.	.
CCn1c(SCc2ccc(C#N)cc2)nnc1-c1ccc(S(=O)(=O)N2CCCCC2)cc1	.	.	.	.	.	.
O=C(Nc1ccc(N2CCOCC2)cc1)c1cccc(S(=O)(=O)N2CCCC2)c1	.	.	.	.	.	.
CCC(=O)N1CCN(c2cc(C)ccc2C)CC1	52	.	.	.	.	.
COCC(COCCCNC(=O)Nc1ccc(Br)cc1)OC (stereo not drawn)	.	.	.	.	.	.
CCc1ccc(C2CC(c3ccccc3)n3ncnc3N2)cc1 (stereo not drawn)	88.4	.	.	.	.	.
CC(C)c1ccc(/C=c2\sc3nc(-c4ccncc4)nn3c2=O)cc1	.	.	.	.	.	58
Brc1ccc2nc(CSc3ncn[nH]3)cn2c1	52	.	.	.	.	.
Cc1nc(-c2cccc(NS(=O)(=O)c3cccc4ccccc34)c2)cs1	97.5	.	.	.	.	.
COC(=O)c1ccc(-c2nc(O)c3cnccn23)cc1	50.8	.	.	.	.	.
CC(=O)Oc1ccc2ccccc2c1C(NC(=O)Cc1ccccc1)c1ccc(Cl)cc1 (stereo not drawn)	.	.	.	.	.	63
COc1ccccc1N1CCN(C(=O)CCn2c(=O)[nH]c3ccsc3c2=O)CC1	.	.	.	.	.	.
COc1ccc(OC)c(C(c2nnnn2Cc2ccccc2)N2CCN(C)CC2)c1 (stereo not drawn)	.	.	.	.	.	.
Cn1c(C(=O)OC(C(=O)NC2CCCCC2)c2cccnc2)cc2sccc21 (stereo not drawn)	95.9	.	.	.	.	74.4
N#C/C(=C(/O)c1ccco1)c1nc2ccccc2s1	.	.	.	.	.	.
O=C(NCC1CCCO1)C1CCC(CNS(=O)(=O)c2ccccc2)CC1 (stereo not drawn)	.	.	.	.	.	.
